Assay outcomes: PubChem BioAssay, National Center for Advancing Translational Sciences (NCATS)
Most compounds without a hit are left out; they make up all but 9.4% or so of the library.
ELG1 genotoxic: inducers of genotoxicity in HEK293T ELG1-luciferase cells. AID 504466. Potency, µM (highest dose often 46 µM), without a hit: at the top dose activity change, positive = activation, usual class: activators. HEK293T ELG1-luciferase reporter, luminescence, 16 h. 1.3% of 330,000 active; also: % of control where 0% means no effect; nearly all actives have a fitted effect of over 60% in size
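HEK293T cells expressing luciferase-tagged ELG1 were treated with compound or DMSO for 16 hr at 37°C. Luciferase activity was then read after 30 min with ONE-Glo at room temperature; rising signal flags genetic stress.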
NPC1 promoter act: NPC1 promoter activation; Huh7 NPC1 promoter luciferase reporter, 24 h; Potency, µM (titrated, usually from 9.22 µM), without a hit: at the highest dose activation, usual class: activators; 2.4% of 320,000 active; AID 485313; also: % of control where 0% means no effect; nearly all actives have a fitted effect of over 60% in size
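Luminescence from an NPC1 promoter-driven luciferase reporter in stably transfected Huh7 cells was measured after 24 h compound treatment at 37 °C, followed by 10 min ambient incubation with luciferase detection reagent.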
FLuc modulator: firefly luciferase modulation, counter-screen for miR-21 project; purified FLuc, Km substrates, luminescence inhibition; AID 588342; 6.9% of 360,000 active; Potency, µM (doses to about 57.5 µM), inactives show at the highest dose activity change, negative = inhibition, hits mostly inhibitors;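 also: plate controls were vehicle for no effect and reference inhibitor for full effect; nearly all actives have a fitted effect of over 55% in size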
Target sequence (P08659 whole entry, looked up): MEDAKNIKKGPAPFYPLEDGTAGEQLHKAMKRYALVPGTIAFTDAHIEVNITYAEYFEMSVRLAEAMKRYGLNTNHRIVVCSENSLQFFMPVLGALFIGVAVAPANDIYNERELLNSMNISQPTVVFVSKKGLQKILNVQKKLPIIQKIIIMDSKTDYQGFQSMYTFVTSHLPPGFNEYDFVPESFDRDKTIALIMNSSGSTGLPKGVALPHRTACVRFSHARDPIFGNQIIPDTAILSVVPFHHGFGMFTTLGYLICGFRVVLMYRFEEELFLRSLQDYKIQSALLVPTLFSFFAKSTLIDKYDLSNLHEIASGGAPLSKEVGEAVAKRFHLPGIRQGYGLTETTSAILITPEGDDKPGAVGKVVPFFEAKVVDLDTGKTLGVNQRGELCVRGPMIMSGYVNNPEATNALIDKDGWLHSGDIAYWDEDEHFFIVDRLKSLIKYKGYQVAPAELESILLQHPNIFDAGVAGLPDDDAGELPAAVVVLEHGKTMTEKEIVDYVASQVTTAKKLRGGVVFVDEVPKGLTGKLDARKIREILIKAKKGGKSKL
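Biochemical qHTS of compounds, final roughly 60 µM downward over six points, against 10 nM purified firefly luciferase using Km concentrations of substrates (10 uM D-luciferin, 10 uM ATP) in Tris acetate pH 7.5 buffer; luminescence output.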
ELG1 repair inh: ELG1-dependent DNA repair inhibition; HEK293T ELG1-luciferase reporter, luminescence, 16 h; DNA damage induced by 5-fluorouridine; Potency, µM (doses to about 46.1 µM), for inactives: at the highest dose activity change, negative = inhibition, most hits filed as inhibitors; 2.3% of 330,000 active; AID 504467; also: % is scaled to controls: 0 for no effect and ±100 for the full control effect; nearly all actives have a fitted effect of over 55% in size
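DMSO vehicle served as the neutral condition. Each well held 2,000 cells given 5-fluorouridine plus compound; after 16 hr at 37 °C/5% CO2, ONE-Glo was added and luciferase measured 30 min later.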
SMN2 splice enh: increases expression of the SMN2 splice variant | AID 1458 | HEK293 SMN2-luciferase splicing reporter, luminescence, 30-36 h | Potency, µM (top dose mostly 46.1 µM), without a hit: at the top dose activity change, positive = activation, most hits filed as activators | 2.8% of 210,000 active; also: % of control where 0% means no effect; nearly all actives have a fitted effect of over 55% in size
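HEK293 cells carry an SMN2 […]–luciferase reporter in which exon 7 inclusion puts luciferase in frame. Cells were plated 10-12 h before compound addition, then incubated 30-36 h at 37C. ONE-Glo luminescence was read; sodium butyrate at 4.5 mM final served as control.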
Rab9 prom act: activators of Rab9 promoter; Huh7 Rab9 promoter-luciferase reporter, luminescence, 24 h; Potency, µM (series often up to 9.22 µM), inactives show at the highest dose activation, negative = inhibition, hits mostly activators; 2.8% of 320,000 active; AID 485297; also: % of control where 0% means no effect; nearly all actives have a fitted effect of over 60% in size
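Quantitative HTS format; Huh7 Rab9-luciferase reporter cells (1500/well) receive compound 2 h post-plating, incubate 24 h at 37 °C, then get luciferase reagent for 10 min before luminescence reading.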
The depositor's hits bear a star; u = inconclusive; x = not tested or not shown; [ ] = dose if it differs, or a comment. Calls follow the shape of the dose curve; as a rule, active = well fitted curve in the direction sought with a large enough effect; inconclusive = small, poorly fitted or top-dose-only effect, or another doubt; inactive = no such curve, though single readings can be large; an effect the other way counts as inactive or inconclusive. Potency is read from the fitted curve at half-maximal effect.

SMILES	ELG1 genotoxic	NPC1 promoter act	FLuc modulator	ELG1 repair inh	SMN2 splice enh	Rab9 prom act
CCOc1ccc(OCc2ccc(C(=O)Nc3cccnc3)o2)cc1	-0.5%	0.562µM*	u	-2.1%	7.94µM*	u
CCC(=O)Nc1ccc(CC)cc1-c1nc2ccccc2n(CC(=O)Nc2cccc(Cl)c2)c1=O	x	x	2.7%	x	x	x
COC(=O)c1ccc(COc2ccc(Cl)cc2)o1	8.0%	15.7%	u	u	x	20.4%
CCOC(=O)C1CCN(C(=O)c2cc3cc(C)ccc3[nH]2)CC1	u	2.82µM*	-15.4%	u	x	3.16µM*
CCCCCCCN[C@H]1CCC[C@@H]1CCCCCCC(=O)O	x	x	x	x	28.0%	x
O=C(NCC1CCCO1)c1ccccc1-c1nc(-c2ccccc2)no1 (stereo not drawn)	5.4%	-1.4%	u	13.5%	25.0%	5.2%
COc1ccc(NC(=O)C2=C(C)Nc3ncnn3C2c2ccc[nH]2)cc1 (stereo not drawn)	x	x	4.9%	x	x	x
Cc1ccc(C2CCN(C(=O)c3cnn(-c4ccc(C)c(C)c4)c3C3CCN(C(=O)OC(C)(C)C)CC3)C2)cc1 (stereo not drawn)	x	x	2.3%	x	x	x
Cc1ccccc1C(=O)Nc1ccc(N2CCCC2)cc1	1.0%	u	9.53µM*	u	x	u
COc1ccccc1-c1nnc(NC(=O)C(C)Sc2nncn2C)s1 (stereo not drawn)	11.9%	2.8%	19µM*	u	-38.2%	13.6%
CCOc1ccccc1C1C(C(=O)Nc2ccccc2)=C(C)Nc2c(C(=O)Nc3ccc(F)cc3)cnn21 (stereo not drawn)	x	x	-2.3%	x	10.6%	x
CCC1=C2CC[C@H]3C(=O)N(CC(=O)OC)C(=O)[C@H]3[C@H]2[C@@]2(Cc3ccccc3)C(=NCCc3c[nH]c4ccccc34)OC(=O)N2C1=O	x	x	x	x	-12.7%	x
CN(C)S(=O)(=O)Oc1cccc(C(=O)Nc2ccccc2Cl)c1	u	28.4%	21.3µM*	u	12.0%	5.62µM*
O=C(O)c1cc(-c2cccc([N+](=O)[O-])c2)nc2ccccc12	1.7%	0.7%	19µM*	5.9%	x	-2.9%
Cc1nc(/N=C(\N)NC(=O)c2ccccc2)nc2ccccc12	5.3%	22.6%	u	u	17.8µM*	u
COc1ccc(CCNC(=O)c2ccccc2NC(=O)c2ccco2)cc1OC	-8.5%	2.0%	-11.8%	18.4µM*	-14.4%	4.5%
COc1ccc(-c2noc(-c3ccc(NCc4cccnc4)c([N+](=O)[O-])c3)n2)cc1	x	x	-15.2%	x	x	x
Cc1cc(O)c(-c2ccnc3cc(-c4ccccc4)nn23)cc1Cl	x	x	-6.1%	x	1.8%	x
Cc1ccc(-c2nc(S(=O)(=O)c3ccc(C)cc3)c(N(C)C)o2)cc1	-1.4%	u	1.8%	-2.2%	x	2.5%
COc1cccc(CCNC(=O)C2CCCN(c3ncnc4c3nc3n4CCCCC3)C2)c1OC (stereo not drawn)	-5.8%	0.9%	-0.1%	7.3µM*	x	2.4%
Cc1cccc(C(=O)O/N=C(/c2ccccc2)c2ccncc2)c1	-2.4%	-2.2%	u	-15.0%	-1.2%	-3.1%
COc1ccc(C(=O)C2CCCN(C(=O)c3noc4c3CCCC4)C2)c(C)c1 (stereo not drawn)	-6.9%	-0.4%	2.9%	25.9µM*	x	-2.2%
COc1ccc(Cc2nnc(N/N=C/c3ccc(Br)cc3)[nH]c2=O)cc1OC	6.9%	0.5%	1.1%	-11.7%	x	-6.3%
O=C(OCC1CO1)C1CCCCC1C(=O)OCC1CO1 (stereo not drawn)	x	x	x	x	-5.0%	x
COC(OC)c1ccnc(-c2ccc(OC(=O)c3cccs3)cc2)n1	-0.3%	2.5%	21.3µM*	u	17.7%	12.7%
SMILES	ELG1 genotoxic	NPC1 promoter act	FLuc modulator	ELG1 repair inh	SMN2 splice enh	Rab9 prom act
O=C(CCSc1ccc(Cl)cc1)N1CCN(c2ncccn2)CC1	u	u	19µM*	u	8.3%	24.9%
Cc1ccc(-c2cc(N)n(-c3ccc(F)cc3)n2)cc1	23.1µM*	u	9.53µM*	u	12.6µM*	3.55µM*
Cc1ccc(C)c(C(=O)COC(=O)c2ccccc2N2C(=O)C3C4CCC(C4)C3C2=O)c1 (stereo not drawn)	-5.8%	14.3%	7.57µM*	-16.5%	-7.0%	6.4%
Cc1nc2c(ccc3nc(NC(=O)Cc4cccc5ccccc45)sc32)s1	-6.5%	-8.0%	u	5.17µM*	-62.1%	u
c1cc(-c2sc(-c3ccncc3)c(-c3ccncc3)c2-c2ccncc2)ccn1	-13.3%	-10.3%	-9.0%	18.3µM*	5.4%[9.22 µM]	0.5%
COc1ccc(Cl)cc1NC(=O)CSC1=Nc2ccccc2C2=NC(CC(=O)NCc3cccs3)C(=O)N12 (stereo not drawn)	x	x	-10.2%	x	-6.2%	x
O=C(N/N=C/c1cc(Br)c(O)c(Br)c1)c1cccnc1	-0.6%	-0.2%	-14.2%	-3.4%	x	1.0%
O=C(Cn1ccc2cc(S(=O)(=O)N3CCCCC3)ccc21)NCCc1ccccc1Cl	x	x	1.1%	x	x	x
CC(C)n1cnc2c(Nc3ccc(C(=O)O)cc3)nc(Cl)nc21	u	u	12µM*	u	x	18.5%
O=C(O)c1ccc2nc(-c3cc4cc(Cl)ccc4oc3=O)[nH]c2c1	x	x	21.3µM*	x	x	x
CCNC(=O)c1ccc(C)c(-n2c(C)nc3cccnc32)c1	x	x	1.0%	x	x	x
Fc1ccc(-c2nc(-c3cccs3)[nH]c2-c2ccc(F)cc2)cc1	-5.1%	0.8%	-4.6%	u	-32.7%	-1.2%
Cc1ccc(-c2cc(-c3ccccc3)no2)c(O)c1	0.366µM*	3.16µM*	0.169µM*	u	x	2µM*
CCN(CC)C(=O)[C@H]1C[C@H](CC(=O)NCc2ccco2)C(=O)N2CCc3c([nH]c4cc(-c5ccco5)ccc34)[C@]12C	-3.0%	x	x	18.3µM*	x	x
O=C(NCCCN1CCN(c2ccccc2F)CC1)c1ccc2nc(CCc3ccccc3)oc2c1	x	x	-11.3%	x	x	x
COC(=O)c1c(Oc2ccc(Br)cc2)nnc(-c2ccccc2)c1-c1ccccc1	x	x	-3.3%	x	-60.2%	x
Cc1c(C(=O)N2c3ccccc3CC2C)oc2ccccc12 (stereo not drawn)	u	23.9%	4.78µM*	u	x	2.82µM*
O=[N+]([O-])c1ccc2oc(-c3ccccc3)nc2c1	u	u	u	u	15.8µM*	2.24µM*
CCOC(=O)c1c(NC(=O)COc2cccc3c2CCN(C)C3=O)sc2c1CCC2	-13.6%	-3.3%	-5.4%	18.4µM*	-25.6%	-4.9%
Cc1ccc(S(=O)(=O)NC(CC(C)C)C(=O)NCC(c2ccco2)N2CCCCC2)cc1 (stereo not drawn)	u	0.1%	19µM*	u	x	1.2%
COC(=O)N[C@@H](c1cccc(C)c1)[C@@H](C)[N+](=O)[O-]	x	x	x	x	1.1%	x
O=C1C(NS(=O)(=O)c2ccccc2)=C(N2CCN(c3ccc(F)cc3)CC2)C(=O)c2ccccc21	-11.8%	-3.3%	-5.8%	23.1µM*	x	-4.3%
COC(=O)c1ccc(COC(=O)c2ccccn2)cc1	0.3%	1.2%	-24.2%[2.3 µM]	23.7%	21.8%	1.8%
